Screens from PubChem BioAssay.
APOBEC3G inh: APOBEC3G (human) deaminase inhibition; recombinant A3G, ssDNA deamination FAM/TAMRA fluorescence; 0.28% of 330,000 active; inhibition, % at 20 µM; Q9HC16;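 active = inhibition of at least 40% at 20 µM, with no more than 30% in the related APOBEC3A deaminase screen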;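 note: plate controls were DMSO wells with A3G for no effect and wells lacking A3G enzyme for full effect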
Target sequence (Q9HC16 whole entry, looked up): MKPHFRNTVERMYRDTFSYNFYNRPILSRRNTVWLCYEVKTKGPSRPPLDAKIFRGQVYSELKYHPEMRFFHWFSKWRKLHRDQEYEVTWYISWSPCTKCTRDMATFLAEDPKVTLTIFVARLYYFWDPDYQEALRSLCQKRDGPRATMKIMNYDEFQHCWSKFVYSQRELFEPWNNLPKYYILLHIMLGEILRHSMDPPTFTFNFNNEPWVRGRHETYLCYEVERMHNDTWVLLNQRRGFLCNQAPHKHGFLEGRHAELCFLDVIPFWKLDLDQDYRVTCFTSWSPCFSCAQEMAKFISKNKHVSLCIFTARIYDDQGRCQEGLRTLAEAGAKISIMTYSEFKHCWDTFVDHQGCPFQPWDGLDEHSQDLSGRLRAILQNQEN
APOBEC3A inh: human APOBEC3A DNA deaminase inhibition; P31941; recombinant A3A, FAM/TAMRA ssDNA deamination fluorescence; inhibition, % at 20 µM; 0.41% of 330,000 active; AID 493011;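 active = at least 40% inhibition at 20 µM here, with at most 30% in a related deaminase screen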;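 note: plate controls were A3A with DMSO for no effect and wells lacking A3A enzyme for full effect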
Target sequence (P31941 whole entry, looked up): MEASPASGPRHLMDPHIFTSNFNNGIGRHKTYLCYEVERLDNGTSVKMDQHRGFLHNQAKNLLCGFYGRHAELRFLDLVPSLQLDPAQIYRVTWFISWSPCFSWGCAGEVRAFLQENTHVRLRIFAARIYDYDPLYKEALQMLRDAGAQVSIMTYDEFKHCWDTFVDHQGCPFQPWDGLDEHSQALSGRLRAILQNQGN
H9c2 TAG inh: reduces triacylglycerol accumulation in H9c2 cells; inhibition, % at 12.5 µM; Nile Red lipid (TAG) fluorescence; cells loaded with 200 µM oleic acid; 0.66% of 230,000 active;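 active = pattern-corrected inhibition of lipid staining of at least 50% with the nuclear-stain viability signal not falling by more than 50%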;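 note: 0% = DMSO wells and 100% = triacsin C control wells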
NadD block: blocks S. aureus nicotinate mononucleotide adenylyltransferase; 0.78% of 360,000 active; AID 602399; inhibition, % at 20 µM; purified NadD enzyme, colorimetric absorbance read-out; in the data active = inhibition above about 26%
PfGluPho inh: PfG6PD (Plasmodium falciparum) enzyme inhibition; inhibition, % at 20 µM; 0.78% of 350,000 active; AID 504690; PfGluPho enzyme, NADPH resazurin-diaphorase fluorescence;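 active = inhibition reaching at least a set limit at 20 µM in the primary screen, cut at about 59% in these data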;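 note: 0% = DMSO wells with substrate and 100% = DMSO wells lacking glucose-6-phosphate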
H9c2 protect: protects H9c2 cardiomyocytes from peroxide injury; 0.63% of 360,000 active; AID 588492; H2O2 injury protection, ATPLite, 2 h; protection from H2O2 cell death, % at 20 µM;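 active = compounds giving at least 50% protection of heart cells from peroxide-induced death in the single-dose screen, raw or plate-pattern-corrected value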;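 note: 0% = DMSO wells with peroxide and 100% = DMSO wells without peroxide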
* marks the source's active call; other numbers are inactive results. In the library only some 2.9% were active in any assay of this set; here they are far more common.

For Cc1cccc(NC(=O)CSc2nc3nc4c(cc3c(=O)n2-c2ccccc2)CCCC4)c1 the results were APOBEC3G inh -6.7, APOBEC3A inh -2.9, NadD block 14.9, PfGluPho inh -0.7 and H9c2 protect -1.9.
CC(=O)c1ccc(N2CCN(C(=O)C3CCCN(c4ncnc5c4nc4n5CCCCC4)C3)CC2)cc1 (stereo not drawn) was read as APOBEC3G inh 4.6, APOBEC3A inh 1.9, NadD block 3.3, PfGluPho inh 15.0 and H9c2 protect 54.8*.
For CCN(c1ccc(NC(=O)COC(=O)c2ccc([N+](=O)[O-])o2)cc1)C(C)C the results were APOBEC3G inh -8.9, APOBEC3A inh -6.8, H9c2 TAG inh -7.2, NadD block 5.2, PfGluPho inh 17.6 and H9c2 protect 60.9*.
For CC(C)=NNc1cnnc2ccc([N+](=O)[O-])cc12 the results were NadD block 28.1 and H9c2 protect 55.8*.
For Cc1ccccc1C(=O)N1CCc2cc(-c3nc(NC(=O)Cc4ccc5c(c4)OCO5)sc3C)ccc21 the results were APOBEC3G inh -4.0, APOBEC3A inh -3.3, NadD block 46.7*, PfGluPho inh -8.4 and H9c2 protect -7.8.
`O=C(CSc1nc2ccc(Nc3nc(N4CCOCC4)nc(N4CCOCC4)n3)cc2s1)N1CCOCC1` gave APOBEC3G inh -8.6, APOBEC3A inh -2.2, NadD block 0.7, PfGluPho inh 8.7 and H9c2 protect 47.9.
`COc1cc2nc(CN(C)Cc3nc4ccccc4c(=O)[nH]3)[nH]c(=O)c2cc1OC` gave APOBEC3G inh 5.1, APOBEC3A inh 17.6, NadD block 0.3, PfGluPho inh -0.5 and H9c2 protect 54.9*.
`OC(c1ccccc1)(c1ccccc1)C1CCN(CCCOc2cccc(OC(F)(F)F)c2)CC1` gave NadD block -1.7.
Screening CCCCCCCCn1c2c(c(=N)c3ccccc31)CCC2 returned APOBEC3G inh -5.9, APOBEC3A inh 0.5, NadD block 11.2, PfGluPho inh -1.6 and H9c2 protect -23.4.
CCOc1cccc(/C=N/NC(=S)Nc2cc(S(=O)(=O)N3CCOCC3)ccc2N2CCOCC2)c1O was read as APOBEC3G inh -9.8, APOBEC3A inh -8.3, H9c2 TAG inh 7.8, NadD block 16.1, PfGluPho inh -19.2 and H9c2 protect 54.5*.
For COc1cccc(/C=N/NC(=O)CNC(=O)C2COc3ccccc3O2)c1O (stereo not drawn) the results were H9c2 TAG inh -2.8, NadD block 4.5, PfGluPho inh -28.4 and H9c2 protect 66.1*.
`CN(C)c1ccc(NC(=O)C(=O)C2C(=O)Nc3ccccc32)cc1` (stereo not drawn) gave APOBEC3G inh -1.0, APOBEC3A inh 0.1, H9c2 TAG inh 8.8, NadD block 2.3, PfGluPho inh -23.0 and H9c2 protect -6.8.
`O=c1[nH]c2cccc(Cl)c2c2ccccc12` gave H9c2 TAG inh -4.3, NadD block 3.0, PfGluPho inh 11.9 and H9c2 protect 50.7*.
Cc1cc(NC(=O)c2ccccc2)c(Cl)cc1N was read as APOBEC3G inh -1.4, APOBEC3A inh -1.0, NadD block -2.2, PfGluPho inh 6.5 and H9c2 protect -0.9.
For Cc1ccc[n+](C2C(c3ccc([N+](=O)[O-])cc3)C(C#N)=C([S-])NC2(O)C2CC2)c1 (stereo not drawn) the results were APOBEC3G inh 6.7, APOBEC3A inh 2.2, H9c2 TAG inh 7.0, NadD block 7.2, PfGluPho inh 30.3 and H9c2 protect 9.0.
`Cc1cc(C(=O)N/N=C/c2ccc(OC(=O)c3ccccc3Br)cc2)n[nH]1` gave APOBEC3G inh -13.3, APOBEC3A inh -2.5, H9c2 TAG inh 2.6, NadD block -3.3, PfGluPho inh 0.1 and H9c2 protect 11.1.
For CC1=CC(=O)C(C(C)C)=CC1=NC(=O)c1ccc(C)cc1 the results were APOBEC3G inh -7.8, APOBEC3A inh -4.7, H9c2 TAG inh -9.6, NadD block -1.7, PfGluPho inh 93.0* and H9c2 protect -17.5.
`COC(=O)c1cc(NC(=O)c2cc3ccccc3o2)cc(C(=O)OC)c1` gave APOBEC3G inh 24.4, APOBEC3A inh -6.4, NadD block -12.2, PfGluPho inh 4.6 and H9c2 protect 89.2*.
COc1cc(/C=N/NC(=O)c2nc(-c3ccccc3)n(-c3ccccc3)n2)ccc1O was read as APOBEC3G inh -5.6, APOBEC3A inh -1.4, NadD block 13.3, PfGluPho inh 43.1 and H9c2 protect 0.2.
`COc1ccc(CCCNC(=O)C2(C)Cc3c(-c4ccc(NC(C)=O)cc4)ccnc3O2)cc1` (stereo not drawn) gave H9c2 TAG inh 17.8, NadD block -5.0 and H9c2 protect 63.6*.
Screening CC1(C)Cc2c(c(N3CCOCC3)nc3sc(-c4ccc(C(=O)O)o4)c(N)c23)CO1 returned APOBEC3G inh -7.7, APOBEC3A inh 0.7, H9c2 TAG inh 22.1, NadD block 1.8, PfGluPho inh 14.4 and H9c2 protect 24.8.
`COc1cc(C2C(C#N)=C(N)Oc3c2ccc2ccccc32)ccc1OCC(=O)Nc1ccccc1C` (stereo not drawn) gave APOBEC3G inh -1.0, APOBEC3A inh 2.1, NadD block 19.8, PfGluPho inh -7.8 and H9c2 protect -0.8.
For COCCCNC(=O)c1cccc2c(-c3cccc(C(N)=O)c3)coc12 the results were H9c2 TAG inh 13.3, NadD block -1.1 and H9c2 protect 5.4.
For C/C(=N\Nc1nc(-c2cc(C)ccc2C)cs1)c1cc2ccccc2oc1=O the results were APOBEC3G inh -5.5, APOBEC3A inh -2.2, NadD block 3.7, PfGluPho inh -1.0 and H9c2 protect 2.7.
For CC(OC(=O)Cn1[nH]c(=O)c2ccccc2c1=O)C(=O)Nc1cccc(Cl)c1 (stereo not drawn) the results were APOBEC3G inh -11.7, APOBEC3A inh -4.3, H9c2 TAG inh -2.0, NadD block -4.6, PfGluPho inh -6.5 and H9c2 protect 59.1*.
For COc1cccc(-c2cccc(-c3nc(C(=O)NCc4ccc(Oc5ccccc5)cc4)cc4c3[C@H](CCO)N(S(=O)C(C)(C)C)C4)c2)c1 (stereo partly drawn) the results were NadD block 30.6* and H9c2 protect 0.5.
CCOc1cc(/C=C2\C(=O)N(c3nc(-c4ccc(Br)cc4)cs3)N=C2c2ccccc2)ccc1O was read as APOBEC3G inh -1.9, APOBEC3A inh -2.5, H9c2 TAG inh -13.0, NadD block 76.5*, PfGluPho inh -3.3 and H9c2 protect -28.8.
`Cc1cc(O)c(C)c(O)c1/C=N/NC(=O)c1cccnc1` gave APOBEC3G inh -5.3, APOBEC3A inh -0.8, NadD block -2.0, PfGluPho inh -9.1 and H9c2 protect 51.3*.
